Assay results from the antibiotic and cytotoxicity screens of Wong et al. (2023).
In all, about 39,000 compounds went through this assay and about 1,500 (3.8%) were called active. Only a selection was taken, and actives are over-represented in it overall.

Each molecule was assayed on HSkMC (human skeletal muscle cells) (assay: cytotoxicity call (relative viability < 0.9)). Details: 10 µM.
`O=C(c1ccc(S(=O)(=O)N2CCCCCC2)cc1)N(Cc1cccnc1)c1nc2c(F)cc(F)cc2s1` was tested, and the cytotoxicity call was “inactive”. `C[C@@H]1CCCCO[C@H](CN(C)C(=O)c2ccccc2)[C@@H](C)CN([C@@H](C)CO)C(=O)c2cc(NC(=O)NC3CCCCC3)ccc2O1` was tested, and the cytotoxicity call was “inactive”. For `COc1ccccc1S(=O)(=O)N[C@@H]1CC[C@H](CCNC(=O)C2CC2)O[C@H]1CO`, the cytotoxicity call was “inactive”. For `CCC(=O)Nc1ccc2c(c1)OC[C@@H](C)N(C(=O)CN1CCOCC1)C[C@H](C)[C@H](OC)CN(C)C2=O`, the cytotoxicity call was “inactive”. For `C[C@@H]1CCCCO[C@@H](CN(C)CC2CCCCC2)[C@@H](C)CN([C@@H](C)CO)C(=O)c2cc(NC(=O)Nc3cccc4ccccc34)ccc2O1`, the cytotoxicity call was “active”. With `C=CCn1c(=O)c2cnc(Nc3ccc(N4CCN(C)CC4)cc3)nc2n1-c1cccc(C(C)(C)O)n1` the cytotoxicity call was “inactive”. `CO[C@@H]1CN(C)C(=O)c2cc(NS(C)(=O)=O)ccc2OC[C@@H](C)N(C(=O)CN(C)C)C[C@@H]1C` was tested, and the cytotoxicity call was “inactive”. With `COc1ccc(CN(C)C[C@H]2Oc3ccc(NC(=O)Nc4cccc5ccccc45)cc3CC(=O)N([C@@H](C)CO)C[C@@H]2C)cc1` the cytotoxicity call was “inactive”. With `Cc1noc(C)c1NC(=O)Nc1ccc2c(c1)CC(=O)N([C@@H](C)CO)C[C@@H](C)[C@H](CN(C)Cc1ccc(C(=O)Nc3ccccc3N)cc1)O2` the cytotoxicity call was “inactive”. With `C[C@@H]1CCCCO[C@@H](CN(C)S(=O)(=O)c2ccccc2)[C@H](C)CN([C@H](C)CO)C(=O)c2cc(NC(=O)NC3CCCCC3)ccc2O1` the cytotoxicity call was “inactive”. `C[C@@H]1CN([C@@H](C)CO)C(=O)Cc2cc(NC(=O)Nc3cccc4ccccc34)ccc2O[C@@H]1CN(C)Cc1ccncc1` was tested, and the cytotoxicity call was “inactive”. In the case of `C[C@@H]1CN([C@@H](C)CO)C(=O)c2cc(-c3cccnc3)cnc2O[C@@H]1CN(C)Cc1ccc(-c2ccccc2)cc1`, the cytotoxicity call is reported as “inactive”. In the case of `O=C(C[C@@H]1C[C@@H]2c3cc(NC(=O)c4ccc5c(c4)OCO5)ccc3O[C@@H]2[C@@H](CO)O1)NCc1ccc(Oc2ccccc2)cc1`, the cytotoxicity call is reported as “active”. With `C[C@@H]1CN([C@@H](C)CO)C(=O)c2cc(NC(=O)Nc3ccc(C(F)(F)F)cc3)ccc2O[C@H]1CN(C)Cc1ccccc1` the cytotoxicity call was “active”. With `C[C@@H]1CN([C@@H](C)CO)C(=O)c2cc(NC(=O)Nc3ccc(C(F)(F)F)cc3)ccc2O[C@H]1CN(C)Cc1ccc(C(=O)Nc2ccccc2N)cc1` the cytotoxicity call was “inactive”. With `Cc1noc(C)c1S(=O)(=O)N(C)C[C@H]1OCCCC[C@H](C)Oc2ccc(NC(=O)Nc3ccccc3)cc2C(=O)N([C@H](C)CO)C[C@@H]1C` the cytotoxicity call was “active”. For `COc1ccc(CN(C)C[C@@H]2Oc3ccc(NS(=O)(=O)c4cn(C)cn4)cc3CC(=O)N([C@@H](C)CO)C[C@H]2C)cc1`, the cytotoxicity call was “inactive”. `COc1ccc(NC(=O)CSC2=NC(C)=C(C(=O)Nc3nc4ccccc4s3)[C@H](c3ccco3)C2C#N)cc1` (stereo partly drawn) was tested, and the cytotoxicity call was “inactive”. For `O=C1c2ccc3c4c(ccc(c24)C(=O)N1CCCCO)C(=O)N(CCCCO)C3=O`, the cytotoxicity call was “active”. In the case of `COc1ccc(CN(C)C[C@H]2OCCCC[C@@H](C)Oc3ccc(NC(=O)Nc4cccc5ccccc45)cc3C(=O)N([C@H](C)CO)C[C@H]2C)cc1`, the cytotoxicity call is reported as “inactive”. In the case of `Cc1noc(C)c1S(=O)(=O)Nc1ccc2c(c1)CC(=O)N([C@@H](C)CO)C[C@@H](C)[C@@H](CN(C)Cc1ccccc1)O2`, the cytotoxicity call is reported as “inactive”. `C[C@H]1CN([C@@H](C)CO)C(=O)c2cc(NC(=O)Nc3ccccc3)ccc2O[C@H]1CN(C)Cc1ccc(Oc2ccccc2)cc1` was tested, and the cytotoxicity call was “inactive”. In the case of `COc1ccc(NC(=O)Nc2ccc3c(c2)C(=O)N([C@H](C)CO)C[C@H](C)[C@H](CN(C)S(=O)(=O)c2cn(C)cn2)O3)cc1`, the cytotoxicity call is reported as “inactive”. For `C=C1C(c2ccc(C)cc2)=CCc2cc(C)cc(C)c21`, the cytotoxicity call was “inactive”. In the case of `Cc1noc(C)c1S(=O)(=O)N(C)C[C@@H]1Oc2ccc(NC(=O)Nc3ccccc3)cc2CC(=O)N([C@@H](C)CO)C[C@@H]1C`, the cytotoxicity call is reported as “inactive”. `C[C@H]1CN([C@@H](C)CO)C(=O)Cc2cc(NC(=O)Nc3ccc(F)cc3)ccc2O[C@H]1CN(C)Cc1ccc(C(=O)Nc2ccccc2N)cc1` was tested, and the cytotoxicity call was “active”. In the case of `C[C@@H]1CN([C@H](C)CO)C(=O)c2cccc(NC(=O)C3CCCCC3)c2O[C@@H]1CN(C)C(=O)Nc1ccc(C(F)(F)F)cc1`, the cytotoxicity call is reported as “inactive”. With `C[C@@H]1CCCCO[C@H](CN(C)C(=O)Nc2cccc3ccccc23)[C@@H](C)CN([C@H](C)CO)C(=O)c2cc(NC(=O)NC3CCCCC3)ccc2O1` the cytotoxicity call was “inactive”. With `COc1ccc(S(=O)(=O)N(C)C[C@@H]2Oc3ccc(NC(=O)Nc4cccc5ccccc45)cc3C(=O)N([C@@H](C)CO)C[C@H]2C)cc1` the cytotoxicity call was “active”. With `C[C@@H]1CN([C@@H](C)CO)C(=O)c2cccc(NC(=O)NC3CCCCC3)c2O[C@@H]1CN(C)C(=O)Nc1ccc(C(F)(F)F)cc1` the cytotoxicity call was “active”. `C[C@@H]1CN([C@H](C)CO)C(=O)c2cc(NC(=O)Nc3ccccc3)ccc2O[C@H]1CN(C)Cc1ccc(-c2ccccc2)cc1` was tested, and the cytotoxicity call was “inactive”. For `Cc1noc(C)c1S(=O)(=O)N(C)C[C@@H]1Oc2ccc(NC(=O)NC3CCCCC3)cc2CC(=O)N([C@H](C)CO)C[C@H]1C`, the cytotoxicity call was “inactive”. With `C[C@H]1CCCCO[C@H](CN(C)Cc2ccc(C(F)(F)F)cc2)[C@@H](C)CN([C@@H](C)CO)C(=O)c2cc(NC(=O)NC3CCCCC3)ccc2O1` the cytotoxicity call was “inactive”. With `COc1ccc2c3c([nH]c2c1)[C@H](CO)N(Cc1ccc(cc1)Cl)C[C@]13CCN(CC1)Cc1nccs1` the cytotoxicity call was “inactive”. For `CCCc1cc(-c2nc(-c3ccc(C)cc3)cs2)ccn1`, the cytotoxicity call was “inactive”. `COc1ccc(NC(=O)Nc2ccc3c(c2)C(=O)N([C@@H](C)CO)C[C@@H](C)[C@@H](CN(C)Cc2ccc(Cl)c(Cl)c2)OCCCC[C@H](C)O3)cc1` was tested, and the cytotoxicity call was “inactive”. For `C=c1ccc(C)cc1=C1NN=C(NC(=O)c2ccc(S(=O)(=O)N(CCOC)CCOC)cc2)O1`, the cytotoxicity call was “active”. For `C[C@@H]1CN([C@H](C)CO)S(=O)(=O)c2ccc(C#Cc3ccccc3)cc2O[C@@H]1CN(C)S(=O)(=O)c1ccccc1F`, the cytotoxicity call was “inactive”. With `C[C@H](CO)N1C[C@H](C)[C@@H](CN(C)Cc2ccc(C(F)(F)F)cc2)OCCCC[C@H](C)Oc2ccc(NC(=O)Nc3ccc4c(c3)OCO4)cc2C1=O` the cytotoxicity call was “inactive”. For `C[C@H](CO)N1C[C@H](C)[C@@H](CN(C)Cc2ccc(C(=O)O)cc2)Oc2ccc(NC(=O)Nc3ccc(C(F)(F)F)cc3)cc2C1=O`, the cytotoxicity call was “inactive”. For `C[C@@H]1CN([C@H](C)CO)C(=O)c2cc(NC(=O)Nc3ccc(C(F)(F)F)cc3)ccc2O[C@@H]1CN(C)C(=O)NC1CCCCC1`, the cytotoxicity call was “active”. For `C[C@H]1CN([C@@H](C)CO)C(=O)c2cc(C3=CCCCC3)cnc2O[C@H]1CN(C)C(=O)CN1CCOCC1`, the cytotoxicity call was “inactive”. With `C[C@@H]1CN([C@@H](C)CO)C(=O)Cc2cc(NC(=O)Nc3ccc(F)cc3)ccc2O[C@H]1CN(C)Cc1ccc(Oc2ccccc2)cc1` the cytotoxicity call was “inactive”. In the case of `C[C@@H]1CCCCO[C@H](CN(C)CC2CCCCC2)[C@@H](C)CN([C@H](C)CO)C(=O)c2cc(NC(=O)Nc3ccc(C(F)(F)F)cc3)ccc2O1`, the cytotoxicity call is reported as “active”. `C[C@@H]1CN([C@@H](C)CO)C(=O)c2cccc(NC(=O)C3CCOCC3)c2O[C@H]1CN(C)Cc1ccncc1` was tested, and the cytotoxicity call was “inactive”. `CC(C)(C)c1ccc(C(O)CCCN2CCC(C(O)(c3ccccc3)c3ccccc3)CC2)cc1` (stereo not drawn) was tested, and the cytotoxicity call was “active”. For `C[C@@H]1CN([C@H](C)CO)C(=O)c2cc(NC(=O)Nc3ccc4c(c3)OCO4)ccc2O[C@H]1CN(C)C(=O)Nc1cccc2ccccc12`, the cytotoxicity call was “inactive”. `C[C@@H]1CCCCO[C@@H](CN(C)C(=O)Nc2ccc(F)cc2)[C@@H](C)CN([C@@H](C)CO)C(=O)c2cc(NC(=O)Cc3ccccc3)ccc2O1` was tested, and the cytotoxicity call was “inactive”. For `C[C@H]1CCCCO[C@@H](CN(C)S(=O)(=O)c2ccc(F)cc2)[C@@H](C)CN([C@@H](C)CO)C(=O)c2cc(NS(=O)(=O)c3cn(C)cn3)ccc2O1`, the cytotoxicity call was “inactive”. `C[C@@H]1CN([C@@H](C)CO)C(=O)c2cccc(NC(=O)CCCCCC(=O)Nc3ccccc3N)c2O[C@@H]1CN(C)Cc1ccccc1` was tested, and the cytotoxicity call was “inactive”. With `C[C@@H]1CN([C@@H](C)CO)S(=O)(=O)c2ccc(-c3cncnc3)cc2O[C@@H]1CN(C)C(=O)C1CCCCC1` the cytotoxicity call was “inactive”. In the case of `COCC#Cc1cnc2c(c1)C(=O)N([C@@H](C)CO)C[C@H](C)[C@H](CN(C)C(=O)Nc1ccccc1OC)O2`, the cytotoxicity call is reported as “inactive”. For `Cc1ccc(S(=O)(=O)N(C)C[C@@H]2Oc3ccc(NS(=O)(=O)c4cn(C)cn4)cc3C(=O)N([C@H](C)CO)C[C@@H]2C)cc1`, the cytotoxicity call was “inactive”. For `C[C@@H]1CN([C@@H](C)CO)C(=O)c2cc(NS(=O)(=O)c3ccc(F)cc3)ccc2O[C@@H]1CN(C)Cc1ccc(-c2ccccc2)cc1`, the cytotoxicity call was “active”. In the case of `Nc1nonc1/C(=N/O)N1CCCCC1`, the cytotoxicity call is reported as “inactive”. `C[C@H](CO)N1C[C@H](C)[C@@H](CN(C)CC2CCCCC2)OCCCC[C@H](C)Oc2ccc(NC(=O)Nc3ccc4c(c3)OCO4)cc2C1=O` was tested, and the cytotoxicity call was “inactive”. `COc1ccc(NC(=O)N(C)C[C@@H]2Oc3ncc(C#CCN(C)C)cc3C(=O)N([C@@H](C)CO)C[C@H]2C)cc1` was tested, and the cytotoxicity call was “inactive”. `C[C@@H]1CCCCO[C@H](CN(C)C(=O)Nc2ccc(F)cc2)[C@@H](C)CN([C@H](C)CO)C(=O)c2cc(NC(=O)CCC(F)(F)F)ccc2O1` was tested, and the cytotoxicity call was “inactive”. For `O=C(C[C@H]1C[C@H]2c3cc(NC(=O)c4ccc5c(c4)OCO5)ccc3O[C@H]2[C@@H](CO)O1)NCc1ccc(Oc2ccccc2)cc1`, the cytotoxicity call was “inactive”. `C[C@@H]1CCCCO[C@H](CN(C)Cc2ccc(Cl)c(Cl)c2)[C@H](C)CN([C@@H](C)CO)C(=O)c2cc(NC(=O)c3ccccc3)ccc2O1` was tested, and the cytotoxicity call was “inactive”. For `C[C@@H]1CCCCO[C@@H](CN(C)Cc2ccc(Cl)c(Cl)c2)[C@H](C)CN([C@@H](C)CO)C(=O)c2cc(NS(=O)(=O)c3ccc(F)cc3)ccc2O1`, the cytotoxicity call was “active”. In the case of `C[C@@H]1CN([C@@H](C)CO)C(=O)c2cccc(NS(=O)(=O)c3cn(C)cn3)c2O[C@H]1CN(C)S(=O)(=O)c1ccc(Cl)cc1`, the cytotoxicity call is reported as “inactive”. `C[C@@H]1CCCCO[C@@H](CN(C)C(=O)Nc2ccc(C(F)(F)F)cc2)[C@@H](C)CN([C@H](C)CO)C(=O)c2cc(NS(=O)(=O)c3ccc(Cl)cc3)ccc2O1` was tested, and the cytotoxicity call was “inactive”.
